Data: ChEMBL document CHEMBL4296182, “CO-ADD screening of NIH NCI Diversity Set V”
For part of these data: Potency and affinity values are given separately.

How the values were obtained:
Staphylococcus aureus = assay: Antibacterial activity against Staphylococcus aureus MRSA ATCC 43300 (CO-ADD:GP_020); MIC in CAMBH media using NBS plates, by Resazurin F(560/590); format: functional; settings: Concentration 20 uM, ASSAY_TEST Inhibition of Bacterial Growth, detection method Resazurin, Fluorescence (ex560/em590), MEDIA CAMHB, plate type 384well, CORNING #3640, time 18 hr
Acinetobacter baumannii = assay: Antibacterial activity against Acinetobacter baumannii ATCC 19606 (CO-ADD:GN_034); MIC in CAMBH media using NBS plates, by Resazurin F(560/590); format: functional; settings: Concentration 20 uM, ASSAY_TEST Inhibition of Bacterial Growth, detection method Resazurin, Fluorescence (ex560/em590), MEDIA CAMHB, plate type 384well, CORNING #3640, time 18 hr
Escherichia coli = assay: Antibacterial activity against Escherichia coli ATCC 25922 (CO-ADD:GN_001); MIC in CAMBH media using NBS plates, by Resazurin F(560/590); format: functional; settings: Concentration 20 uM, ASSAY_TEST Inhibition of Bacterial Growth, detection method Resazurin, Fluorescence (ex560/em590), MEDIA CAMHB, plate type 384well, CORNING #3640, time 18 hr
Klebsiella pneumoniae = settings: Concentration 20 uM; ASSAY_TEST Inhibition of Bacterial Growth; detection method Absorption (OD600); MEDIA CAMHB; plate type 384well; NBS; CORNING #3640; time 18 hr
Candida albicans = settings: 20 µM
Cryptococcus neoformans = settings: Concentration 20 uM; ASSAY_TEST Inhibition of Fungal Growth; detection method Resazurin; Absorption (OD600-OD570); plate type 384well; NBS; CORNING #3640

O=[N+]([O-])c1ccccc1CSc1nc(O)c2nc[nH]c2n1
Inhibition (Staphylococcus aureus): 26.98%
Inhibition (Acinetobacter baumannii): 9.09%
Inhibition (Escherichia coli): 5.06%
Inhibition (Klebsiella pneumoniae): 15.06%
Inhibition (Candida albicans): 1%
Inhibition (Cryptococcus neoformans): -13.62%

Nc1nc(N)nc(C2C=CCCC2)n1 (centres undefined)
Inhibition (Staphylococcus aureus): 1.35%
Inhibition (Acinetobacter baumannii): -5.4%
Inhibition (Escherichia coli): 16.17%
Inhibition (Klebsiella pneumoniae): 16.96%
Inhibition (Candida albicans): 0.09%
Inhibition (Cryptococcus neoformans): -8.05%

CN1CCC(n2[nH]c(-c3ccccc3)c(Cc3ccccc3)c2=O)CC1 [BENZPIPERYLON]
Inhibition (Staphylococcus aureus): 11.83%
Inhibition (Acinetobacter baumannii): -21.66%
Inhibition (Escherichia coli): 9.93%
Inhibition (Klebsiella pneumoniae): 7.59%
Inhibition (Candida albicans): -2.02%
Inhibition (Cryptococcus neoformans): -11.9%

NCC(=O)c1cccc2ccc[n+]([O-])c12
Inhibition (Staphylococcus aureus): 9.77%
Inhibition (Acinetobacter baumannii): 5.17%
Inhibition (Escherichia coli): 0.84%
Inhibition (Klebsiella pneumoniae): 20.91%
Inhibition (Candida albicans): 0.31%
Inhibition (Cryptococcus neoformans): -8.51%

CSc1nnc(-c2cccs2)[nH]1
Inhibition (Staphylococcus aureus): 9.02%
Inhibition (Acinetobacter baumannii): -12.85%
Inhibition (Escherichia coli): 11.01%
Inhibition (Klebsiella pneumoniae): 0.04%
Inhibition (Candida albicans): 1.33%
Inhibition (Cryptococcus neoformans): -11.54%

CN(C)S(=O)(=O)Nc1cccc(Br)c1
Inhibition (Staphylococcus aureus): 1.46%
Inhibition (Acinetobacter baumannii): -10.63%
Inhibition (Escherichia coli): 3.48%
Inhibition (Klebsiella pneumoniae): 2.53%
Inhibition (Candida albicans): 4.88%
Inhibition (Cryptococcus neoformans): 43.58%

CSc1ccc(NC(=O)Nc2ccccc2C(N)=O)cc1
Inhibition (Staphylococcus aureus): 16.3%
Inhibition (Acinetobacter baumannii): 11.66%
Inhibition (Escherichia coli): 11.12%
Inhibition (Klebsiella pneumoniae): 15.39%
Inhibition (Candida albicans): 4.24%
Inhibition (Cryptococcus neoformans): 3.99%

Oc1ccc2ccc3[nH]cnc3c2c1
Inhibition (Staphylococcus aureus): 14.46%
Inhibition (Acinetobacter baumannii): -12.2%
Inhibition (Escherichia coli): 3.66%
Inhibition (Klebsiella pneumoniae): 6.42%
Inhibition (Candida albicans): -0.74%
Inhibition (Cryptococcus neoformans): -8.68%

Cc1ccn2c(C(C)O)nnc2c1 (centres undefined)
Inhibition (Staphylococcus aureus): 16.33%
Inhibition (Acinetobacter baumannii): -15.76%
Inhibition (Escherichia coli): 12.13%
Inhibition (Klebsiella pneumoniae): 2.31%
Inhibition (Candida albicans): -1.79%
Inhibition (Cryptococcus neoformans): -15.94%

Cn1ncc2c(Nc3ccccc3Cl)nc(Cl)nc21
Inhibition (Staphylococcus aureus): 11.91%
Inhibition (Acinetobacter baumannii): 12.64%
Inhibition (Escherichia coli): 1.79%
Inhibition (Klebsiella pneumoniae): 7.78%
Inhibition (Candida albicans): 7.2%
Inhibition (Cryptococcus neoformans): -6.78%

N#C/C(=C\c1c[nH]c2ccccc12)C(N)=O
Inhibition (Staphylococcus aureus): 13.33%
Inhibition (Acinetobacter baumannii): 12.56%
Inhibition (Escherichia coli): 0.03%
Inhibition (Klebsiella pneumoniae): 10.43%
Inhibition (Candida albicans): 4.53%
Inhibition (Cryptococcus neoformans): -10.69%

CCCc1cc(=O)oc2c3c(c4c(c12)OC(C)(C)C=C4)OC(C)[C@H](C)[C@@H]3O (some centres undefined)
Inhibition (Staphylococcus aureus): 12.64%
Inhibition (Acinetobacter baumannii): -5.36%
Inhibition (Escherichia coli): 11.63%
Inhibition (Klebsiella pneumoniae): 20.98%
Inhibition (Candida albicans): 7.97%
Inhibition (Cryptococcus neoformans): -3.22%

CCNc1nn2ccccc2c1/C=C(/C#N)C(=O)OCC
Inhibition (Staphylococcus aureus): 10.32%
Inhibition (Acinetobacter baumannii): -16.65%
Inhibition (Escherichia coli): 7.73%
Inhibition (Klebsiella pneumoniae): 11.76%
Inhibition (Candida albicans): 8.75%
Inhibition (Cryptococcus neoformans): -8.42%

O=C1C2CC3N1CCC31c3ccccc3-n3c1c2ccc3=O (centres undefined)
Inhibition (Staphylococcus aureus): 27.56%
Inhibition (Acinetobacter baumannii): -3.15%
Inhibition (Escherichia coli): 6.22%
Inhibition (Klebsiella pneumoniae): 13.77%
Inhibition (Candida albicans): 5.53%
Inhibition (Cryptococcus neoformans): -4.11%

NCCN1CCNCC1
Inhibition (Staphylococcus aureus): -1.38%
Inhibition (Acinetobacter baumannii): -9.37%
Inhibition (Escherichia coli): 9.81%
Inhibition (Klebsiella pneumoniae): 11.04%
Inhibition (Candida albicans): 1.05%
Inhibition (Cryptococcus neoformans): 4.22%

Cc1ccc(NC(=O)Nc2ccccc2C(N)=O)cc1
Inhibition (Staphylococcus aureus): -6.86%
Inhibition (Acinetobacter baumannii): -15.18%
Inhibition (Escherichia coli): 6.22%
Inhibition (Klebsiella pneumoniae): 4.47%
Inhibition (Candida albicans): 1.66%
Inhibition (Cryptococcus neoformans): -13.76%

CC1(C)OC2CC(=O)OCC23C1CC(=O)C1(C)C3CCC2(C)C(c3ccoc3)OC(=O)C3OC321 (centres undefined)
Inhibition (Staphylococcus aureus): 21.22%
Inhibition (Acinetobacter baumannii): -6.97%
Inhibition (Escherichia coli): 8.41%
Inhibition (Klebsiella pneumoniae): 8.88%
Inhibition (Candida albicans): 0.13%
Inhibition (Cryptococcus neoformans): -7.86%

C(=N\n1cnnc1)/c1ccc2c(c1)CCC2
Inhibition (Staphylococcus aureus): 10.16%
Inhibition (Acinetobacter baumannii): -8.61%
Inhibition (Escherichia coli): 2.79%
Inhibition (Klebsiella pneumoniae): 9.91%
Inhibition (Candida albicans): 12.8%
Inhibition (Cryptococcus neoformans): -5.02%

c1ccc(-c2nnc3oc(-c4cccs4)nn23)cc1
Inhibition (Staphylococcus aureus): -2.52%
Inhibition (Acinetobacter baumannii): -16.04%
Inhibition (Escherichia coli): 4.88%
Inhibition (Klebsiella pneumoniae): 16.29%
Inhibition (Candida albicans): 19.4%
Inhibition (Cryptococcus neoformans): 28.69%
